Assay outcomes: PubChem, National Center for Advancing Translational Sciences (NCATS)
Shown are actives, neighbours in structure and some others; about 19% of the full set was active somewhere.
TDP1 cell CPT = growth inhibition of DT40 Tdp1-/-;hTDP1 cells with camptothecin (screen for TDP1 inhibitors); chicken DT40 Tdp1-/-;hTDP1 cells + 20 nM CPT, ATP luminescence, 48 h; Potency, µM (titrated, usually from 46.2 µM), for the others: top-dose activity change, negative = growth inhibition, hits mostly inhibitors; 12% of 420,000 active; AID 686979; note: potency is the fitted concentration of half-maximal effect; % is set by controls: 0 for no effect and ±100 for the full control effect; nearly all actives have a fitted effect of over 55% in size
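Chicken DT40 Tdp1-/- cells complemented with human TDP1, 400 cells/well, exposed to compounds plus 20 nM camptothecin for at least 48 h at 37 C; viability read as ATP content by CellTiter-Glo luminescence.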
IL1B secr inh = inflammasome signaling inhibition, IL-1 beta readout. activity change, % at 57.5 µM. THP-1 LPS/ATP IL-1B secretion, AlphaLISA, 16 h; hits give low values. 4.7% of 360,000 active; in the data active = activity change below about -50%; inconclusive = mostly about -30% to -49%; note: % is set by controls: 0 for no effect and ±100 for the full control effect
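Secreted IL-1B measured by AlphaLISA bead assay after 16 h compound exposure of THP-1 cells; compounds (final up to 57.5 uM) added 1 h before LPS (250 ng/mL) and ATP (1.25 mM) stimulation; lower signal means less secretion.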
ASM inhibitor = human S-ASM enzyme inhibition | placental ASM, HMU-PC fluorogenic substrate, 60 min | Potency, µM (series often up to 57.5 µM), inactives show top-dose activity change, negative = inhibition, actives largely listed as inhibitors | 0.006% of 340,000 active | AID 504937; note: potency is the fitted concentration of half-maximal effect
Target sequence (P17405 47-631 limits assumed): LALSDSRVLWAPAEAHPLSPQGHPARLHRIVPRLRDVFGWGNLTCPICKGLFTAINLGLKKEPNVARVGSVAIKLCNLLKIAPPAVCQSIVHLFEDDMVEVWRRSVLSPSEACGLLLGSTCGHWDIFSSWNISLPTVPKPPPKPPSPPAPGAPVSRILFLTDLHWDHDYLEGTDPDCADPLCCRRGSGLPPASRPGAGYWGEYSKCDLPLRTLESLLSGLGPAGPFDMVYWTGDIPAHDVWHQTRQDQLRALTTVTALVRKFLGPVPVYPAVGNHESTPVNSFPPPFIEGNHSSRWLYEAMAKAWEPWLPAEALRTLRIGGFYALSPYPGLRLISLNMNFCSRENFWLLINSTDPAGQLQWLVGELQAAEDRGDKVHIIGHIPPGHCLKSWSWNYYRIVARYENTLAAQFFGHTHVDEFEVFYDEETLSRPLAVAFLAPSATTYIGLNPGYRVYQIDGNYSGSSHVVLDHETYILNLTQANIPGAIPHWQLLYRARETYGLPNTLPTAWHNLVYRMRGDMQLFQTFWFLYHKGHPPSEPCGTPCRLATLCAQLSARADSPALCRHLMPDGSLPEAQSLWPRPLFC
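Fluorogenic HMU-PC substrate (9 uM final) is turned over by placental ASM in 60 min at 37 C after a 10 min compound preincubation. Reaction ended by alkaline stop (pH 10), with fluorescence read at 386/447 nm.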
TGFb SMAD3 inh = inhibitors of TGF-b signaling. AID 588855. HepG2 CAGA-GFP TGF-b/SMAD3 reporter, GFP fluorescence, 18 h; TGF-beta stimulated, 500 pg/mL final. 1.2% of 410,000 active. Potency, µM (series often up to 46.1 µM), for the others: at the top dose activity, negative = inhibition, hits mostly inhibitors; note: potency is the fitted concentration of half-maximal effect; % is set by controls: 0 for no effect and ±100 for the full control effect; nearly all actives have a fitted effect of over 65% in size
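First, reporter cells (HEPG2 CAGA-GFP) rested 2 h at 37 degrees C. Next, compounds were pinned in and TGF-beta added to 500 pg/mL final. After 18 h, GFP was imaged per cell and summed per well.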
HepG2 tox = kills HepG2 cells in TGF-b inhibitor counter-screen | HepG2 CAGA-GFP viability, ATP luminescence, 18 h | Potency, µM (titrated, usually from 46.1 µM), for the others: top-dose activity change, negative = cytotoxicity, hits mostly cytotoxic | 0.76% of 410,000 active; note: potency is the fitted concentration of half-maximal effect
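HepG2 CAGA-GFP cells (1000/well, DMEM with 1% FBS) received compound, then TGF-beta at 500 pg/mL final, and were incubated 18 hours at 37 degrees C. Viability was read by CellTiter-Glo luminescence. Media-only wells were set as complete cell-killing and DMSO as no toxicity.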
DT40 TDP1 no CPT = qHTS for Inhibitors of human tyrosyl-DNA phosphodiesterase 1 (TDP1): qHTS in cells in absence of CPT; DT40 Tdp1-/- hTDP1 cells, no CPT, ATP luminescence, 48 h; 15% of 420,000 active; Potency, µM (titrated, usually from 46.2 µM), without a hit: top-dose activity change, negative = growth inhibition, most hits filed as inhibitors; note: potency is the fitted concentration of half-maximal effect; % is set by controls: 0 for no effect and ±100 for the full control effect; nearly all actives have a fitted effect of over 55% in size
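Growth kinetics read by CellTiter-Glo luminescence after ≥48 hr at 37 °C. Cells: DT40 Tdp1-/- stably carrying human TDP1, 400 per well, compound exposure in the absence of CPT (DMSO vehicle).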
* hit, by the source's call; u = inconclusive; x = no result given; [ ] = dose if it differs, or a comment. Unless noted, calls come from the whole dose curve; as a rule, active = well fitted curve in the direction sought with a large enough effect; inconclusive = small, poorly fitted or top-dose-only effect, or another doubt; inactive = no such curve, though single readings can be large; an effect the other way counts as inactive or inconclusive.

SMILES	TDP1 cell CPT	IL1B secr inh	ASM inhibitor	TGFb SMAD3 inh	HepG2 tox	DT40 TDP1 no CPT
COC(=O)C1CN(S(=O)(=O)c2ccc(C)cc2)CCN1S(=O)(=O)c1ccc(C)cc1 (stereo not given)	u	6	0%	u	2%	u
COc1ccc(CNc2ncnc3ccc(-c4ccc5c(c4)OCO5)cc23)c(OC)c1	u	x	x	x	x	-15%
C=CCn1c(=O)c(C(=O)Nc2cccnc2)c(O)c2ccccc21	u	18	-1%	1%	-3%	u
Cc1cc(C)c(S(=O)(=O)N(C)c2ccccc2)c(C)c1	u	u	1%	-2%	-8%	-9%
CC(=O)c1ccc(NC(=O)C2CCC(CNS(=O)(=O)c3cccc4nsnc34)CC2)cc1 (stereo not given)	2%	x	x	22%	20%	-9%
COc1ccc(N(CC(=O)Nc2cc(C)ccc2OC)S(=O)(=O)c2c(C)noc2C)cc1	23µM*	43	2%	u	5%	u
Cc1ccc(Cl)cc1NC(=O)COC(=O)CC(C)(C)CC1=NS(=O)(=O)c2ccccc2N1	18µM*	x	x	u	-36%	26µM*
Cc1ccc(-c2csc(N3CCN(c4cc5c(cc4Cl)nc(C(C)N)n5CCCO)CC3)n2)cc1 (stereo not given)	12%	29	-3%	-14%	-1%	-16%
Cc1ccc(NS(=O)(=O)c2cc3[nH]c(=O)c(=O)[nH]c3cc2C)cc1N(C)C	0%	x	x	-4%	-5%	0%
CCC(=O)c1cn([C@H](CCC(OC)OC)CC(=O)OC(C)(C)C)cc1CC	u	10	11%	-9%	-1%	u
O=[N+]([O-])c1cccc(/C=N/Nc2nc(NCc3ccccc3)nc(N3CCOCC3)n2)c1	15µM*	18	3%	-2%	6%	u
CC1C(=O)N2CCCc3cc(NC(=O)c4ccccc4F)cc1c32 (stereo not given)	4%	30	2%	-9%	-5%	-24%
CC(C)(C)C1=CC(=Nc2ccccc2N)C=C(C(C)(C)C)C1=O	u	-113*	-22%	u	-50%	u
COc1cc(-c2noc(C)c2C(=O)NCCc2ccccc2)cc(OC)c1OC	u	3	-10%	18%	12%	u
O=C1COc2cc(O)ccc21	3%	3	-1%	-1%	19%	u
Cc1cc(N2CCCC2)nc2ccc(NC(=S)NCCCN3CCC(C)CC3)cc12	u	-140*	376%	u	18µM*	u
CC(NC(=O)c1ccccc1)c1nnc(SCC(=O)NC2CCCC2)n1C (stereo not given)	0%	-3	4%	9%	-4%	18%
O=C(Nc1ccc2ccccc2n1)c1ccccc1Cl	u	0	-1%	-5%	-31%	u
C[C@@H]1CN([C@H](C)CO)C(=O)CCCn2cc(nn2)CO[C@H]1CN(C)S(=O)(=O)c1ccccc1	16%	16	x	8%	5%	17%
C=CC[C@@H](CC(=O)N(CCO)Cc1ccccc1)C(=O)N[C@@H](C)COC(=O)[C@@H](CC=C)Cc1ccc(F)cc1	u	-3	0%	-22%	-15%	16µM*
Cc1cccc(N2CCN(C(=O)c3c4c(nc5ccccc35)C(=O)N(C3CCCCC3)C4)CC2)c1C	7.3µM*	x	x	26%	8%	5.8µM*
C[C@@H]1CCC[C@@]2(O[C@H](CCO)C[C@H](O)[C@H]2O)O1	u	37	4%	-4%	3%	-27%
CCCCCN(C(=O)CCC(=O)OCc1cccc(C)c1)c1c(N)n(CCCC)c(=O)[nH]c1=O	21µM*	-1	-2%	15%	-1%	u
CN(C)/[N+]([O-])=N\Oc1cc(OC(=O)c2ccc(N)cc2)c([N+](=O)[O-])cc1[N+](=O)[O-]	x	x	x	-4%	1%	x
COc1ccc(Nc2ccc(S(=O)(=O)N3CCCCCC3)cc2[N+](=O)[O-])cc1	u	u	-10%	u	-4%	23µM*
SMILES	TDP1 cell CPT	IL1B secr inh	ASM inhibitor	TGFb SMAD3 inh	HepG2 tox	DT40 TDP1 no CPT
CC(/C=N/NC(=O)c1cc(C(C)(C)C)[nH]n1)=C\c1ccccc1	u	-22	19%	34%	-22%	23µM*
CC1=C(C(=O)Nc2ccccc2)C(c2ccccc2Cl)n2ncc(C(=O)Nc3cccc(C)c3)c2N1 (stereo not given)	u	x	x	-47%	-3%	18µM*
COc1ccc(N(C(=O)CNC(=O)c2ccco2)C(C(=O)NC2CCCCC2)c2cccnc2)cc1 (stereo not given)	-2%	16	1%	0%	-52%	-4%
CNS(=O)(=O)c1cc(NC(=O)c2cncn2-c2ccccc2)ccc1C	-3%	-3	-1%	0%	-8%	-4%
COC(=O)C1(C(=O)OC)C2C(=O)C3C(C21)C3(C(=O)OC(C)(C)C)C(=O)OC(C)(C)C (stereo not given)	6%	-9	x	-4%	-22%	-18%
Cc1ccc(C(c2sc3nc(-c4ccco4)nn3c2O)N2CCN(c3ccc(F)cc3)CC2)cc1 (stereo not given)	-1%	x	x	11%	1%	-8%
COc1ccccc1C1c2ccc3ccccc3c2Oc2ncn(CCN(C)C)c(=N)c21 (stereo not given)	u	-98*	-1%	u	16µM*	16µM*
NC(=O)CC(NC(=O)c1ccc(Br)cc1)c1ccc(N2CCCCCCC2)c([N+](=O)[O-])c1 (stereo not given)	21µM*	-29	-10%	u	-59%	10µM*
COC(=O)c1ccc(OC)c(Cn2c(=O)n(-c3cccc(Cl)c3)c(=O)c3c4c(sc32)CN(C(C)=O)CC4)c1	1%	x	x	u	4%	-12%
Cc1c(Cl)cccc1NC(=O)CSc1nc2ncc(Cl)cc2[nH]1	u	-5	0%	20%	19%	u
COC(=O)c1ccc(N2CCN(S(=O)(=O)c3c(C)cc(C)cc3C)CC2)c([N+](=O)[O-])c1	-6%	2	-5%	-9%	3%	10%
Cc1cccc(NC(=O)c2ccccc2Br)n1	-20%	40	3%	-1%	-17%	-23%
COc1ccc(NC(=O)Nc2ccc(C)cc2OC(F)F)cc1OC	u	-11	-3%	1%	-5%	21µM*
CCC(=O)Nc1nc2ccccc2n1CCN1CCOCC1	-8%	17	1%	-12%	-3%	-2%
COc1ccc(N(Cc2cccs2)C(=O)c2ccccc2C)cc1	12µM*	x	x	-13%	-24%	13µM*
Cc1ccc(CNC(=O)CCCn2c(=O)[nH]c3ccc(Br)cc3c2=O)cc1	-30%	x	x	9%	-5%	-24%
